{"source": "the OligoGym collection"}
{"target": "RFX3", "assay": "pooled miR-30 sensor sort-seq; sequence = guide strand", "settings": "shRNA"}
{"sequence": "TTAAGTGTTGTAAAAATCCTTC", "sensor-assay potency score (higher = more potent)": -0.411}
{"sequence": "TAAATTTTCAACTTAAGCCCAA", "sensor-assay potency score (higher = more potent)": 0.019}
{"sequence": "AATTTGACAACAGTCGACCTTC", "sensor-assay potency score (higher = more potent)": 0.318}
{"sequence": "TTCTAGTCTCTGAACCATGTTG", "sensor-assay potency score (higher = more potent)": -0.714}
{"sequence": "TTGTTGTACTGGTACTTGCTGT", "sensor-assay potency score (higher = more potent)": -0.28}
{"sequence": "TTGGTATAGACAGTATCGCTTC", "sensor-assay potency score (higher = more potent)": -0.105}
{"sequence": "TAGAATTTGACAACAGTCGACC", "sensor-assay potency score (higher = more potent)": -0.732}
{"sequence": "TTGAAGATTCACAACAACGTCC", "sensor-assay potency score (higher = more potent)": 0.274}
{"sequence": "TACACCAAGACTAACAATCAAC", "sensor-assay potency score (higher = more potent)": -1.04}
{"sequence": "TTGACAACAGTCGACCTTCAGG", "sensor-assay potency score (higher = more potent)": -0.926}
{"sequence": "TAAATCACCAAACTCGCCCATG", "sensor-assay potency score (higher = more potent)": -0.686}
{"sequence": "TTGTTGTTCGGATTGCTCCATT", "sensor-assay potency score (higher = more potent)": -0.745}
{"target": "RGS13", "assay": "pooled miR-30 sensor sort-seq; sequence = guide strand", "settings": "shRNA"}
{"sequence": "ATGATAGTCTCTCTTGTCGAAC", "sensor-assay potency score (higher = more potent)": -1.51}
{"sequence": "ATAGTCTCTCTTGTCGAACTGT", "sensor-assay potency score (higher = more potent)": -0.257}
{"sequence": "TCTGACTTTAGAAATCTGGGGT", "sensor-assay potency score (higher = more potent)": 0.865}
{"sequence": "TTAAATTTTCAAAAGACTGGGC", "sensor-assay potency score (higher = more potent)": -0.0917}
{"sequence": "TTAATTGAACTACATAGGCTTG", "sensor-assay potency score (higher = more potent)": -0.858}
{"sequence": "TTAATGAACATAATAGTAGGAA", "sensor-assay potency score (higher = more potent)": 0.19}
{"sequence": "TAGGTTTCACATGCCATCCAGA", "sensor-assay potency score (higher = more potent)": -0.935}
{"sequence": "TAGTCTCTCTTGTCGAACTGTC", "sensor-assay potency score (higher = more potent)": -0.609}
{"sequence": "TTTTGGTACATTTCTGACTTTA", "sensor-assay potency score (higher = more potent)": -0.566}
{"sequence": "TAGAAATTCTGCTCCACCGTGA", "sensor-assay potency score (higher = more potent)": 0.617}
{"sequence": "TTCCTGATGATAGTCTCTCTTG", "sensor-assay potency score (higher = more potent)": -0.749}
{"sequence": "TTGAATATTCTCGTCACTGTGC", "sensor-assay potency score (higher = more potent)": 0.436}
